These results are taken from PubChem BioAssay.

Assay [1] concerns Plasmodium falciparum Sir2 (PF13_0152, Sir2A). In words: Plasmodium falciparum Sir2A binding compounds – biochemical, small-molecule microarray, 635 nm fluorescence, primary screen (AID 1098).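 Note: score merges spot fluorescence intensity with its signal-to-noise ratio.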 As to conditions: fluorescence 635 nm, higher = more signal.
The nature of assay [2]: probe aDKK1 binding to arrayed compounds – biochemical, biotinylated probe, 635/667 nm fluorescence, primary screen (AID 1099).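 Note: score merges 667nm spot fluorescence with signal to noise across triplicate slides.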 As to conditions: small-molecule microarray, higher = more signal.
A short description of assay [3]: probe aCHRDL2 binding to arrayed compounds – biochemical, biotinylated probe, 635/667 nm fluorescence, primary screen (AID 1100). The note with it: small-molecule microarray, higher = more signal.
Assay [4] can be described thus: change in splice reporter luminescence, either direction, cell-based, HEK293, spliceosome inhibition project, primary screen (AID 1101).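 Note: HEK293 cells carrying a splicing-competent luciferase reporter gene; test concentration not given here.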 As to conditions: HEK293 splicing luciferase reporter, 24 h, higher = more signal, called active from +8 up or from −8 down.
Assay [5] has as its target Fibroblast growth factor 10 (Homo sapiens) (UniProt O15520). In words: compounds binding fibroblast growth factor 10 – biochemical, small-molecule microarray, 635 nm fluorescence, primary screen (AID 1102). As to conditions: FGF10 binding, fluorescence 635 nm, higher = more signal.
The subject of assay [6] is glycogen synthase kinase-3 (GSK3A per assay name; protocol says GSK3B). In words: compounds binding glycogen synthase kinase-3 – biochemical, small-molecule microarray, 635 nm fluorescence, GSK3A, primary screen (AID 1103). Note: the record names both GSK3A and GSK3B. The note with it: fluorescence 635 nm, higher = more signal.
Assay [7] deals with Epidermal growth factor receptor (Homo sapiens) (UniProt P00533). In words: compounds binding epidermal growth factor receptor – biochemical, small-molecule microarray, 635 nm fluorescence, primary screen (AID 1104).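 Note: score merges 667 nm emission intensity with spot signal to noise over triplicate slides.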 As to conditions: EGFR binding, higher = more signal.
Epidermal growth factor receptor (Homo sapiens), sequence (P00533 whole entry, looked up): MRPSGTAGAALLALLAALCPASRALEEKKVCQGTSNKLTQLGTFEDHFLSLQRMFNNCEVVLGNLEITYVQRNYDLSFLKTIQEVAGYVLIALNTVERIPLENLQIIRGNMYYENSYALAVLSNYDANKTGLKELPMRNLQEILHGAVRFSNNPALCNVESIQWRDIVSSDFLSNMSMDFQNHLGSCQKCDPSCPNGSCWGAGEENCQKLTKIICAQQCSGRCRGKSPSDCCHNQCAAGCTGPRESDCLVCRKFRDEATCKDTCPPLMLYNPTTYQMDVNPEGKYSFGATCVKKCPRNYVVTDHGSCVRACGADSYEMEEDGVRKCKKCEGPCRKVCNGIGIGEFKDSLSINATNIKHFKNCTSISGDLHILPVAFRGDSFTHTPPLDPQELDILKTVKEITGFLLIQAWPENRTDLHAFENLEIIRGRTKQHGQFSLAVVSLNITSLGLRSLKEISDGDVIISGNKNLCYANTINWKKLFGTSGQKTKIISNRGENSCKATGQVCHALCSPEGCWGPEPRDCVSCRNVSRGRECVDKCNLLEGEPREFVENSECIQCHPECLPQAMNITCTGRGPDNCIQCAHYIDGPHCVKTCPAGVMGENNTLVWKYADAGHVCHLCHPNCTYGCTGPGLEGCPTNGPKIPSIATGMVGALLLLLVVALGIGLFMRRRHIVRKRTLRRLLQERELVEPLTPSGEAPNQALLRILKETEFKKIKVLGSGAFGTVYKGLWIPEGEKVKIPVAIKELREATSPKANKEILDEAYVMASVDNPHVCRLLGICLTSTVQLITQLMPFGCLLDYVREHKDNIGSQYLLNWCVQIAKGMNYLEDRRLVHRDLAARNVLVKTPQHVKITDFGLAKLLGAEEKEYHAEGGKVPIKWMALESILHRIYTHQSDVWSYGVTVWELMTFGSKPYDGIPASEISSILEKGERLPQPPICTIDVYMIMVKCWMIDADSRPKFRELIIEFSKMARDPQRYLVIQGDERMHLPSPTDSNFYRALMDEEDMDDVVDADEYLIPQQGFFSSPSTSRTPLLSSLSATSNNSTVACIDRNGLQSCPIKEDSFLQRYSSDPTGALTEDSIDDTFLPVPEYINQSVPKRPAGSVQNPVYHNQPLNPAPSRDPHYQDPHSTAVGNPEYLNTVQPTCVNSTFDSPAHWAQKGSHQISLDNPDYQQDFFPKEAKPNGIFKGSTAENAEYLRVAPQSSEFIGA
Assay [8] addresses Follistatin-related protein 3 (Homo sapiens) (UniProt O95633). In words: compounds binding follistatin-related protein 3 – biochemical, small-molecule microarray, 635 nm fluorescence, primary screen (AID 1105).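 Note: score merges emission near 667 nm and signal to noise per printed spot across three slides.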 As to conditions: FSTL3 binding, higher = more signal.
In assay [9] the target is Dickkopf-related protein 1 (Homo sapiens) (UniProt O94907). In words: small molecules binding DKK1 protein – biochemical, small-molecule microarray, 635 nm fluorescence scan, primary screen (AID 1106).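 Note: score merges emission near 667 nm with signal to noise over three replicate slides.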 The note with it: higher = more signal.
Dickkopf-related protein 1 (Homo sapiens), sequence (O94907 whole entry, looked up): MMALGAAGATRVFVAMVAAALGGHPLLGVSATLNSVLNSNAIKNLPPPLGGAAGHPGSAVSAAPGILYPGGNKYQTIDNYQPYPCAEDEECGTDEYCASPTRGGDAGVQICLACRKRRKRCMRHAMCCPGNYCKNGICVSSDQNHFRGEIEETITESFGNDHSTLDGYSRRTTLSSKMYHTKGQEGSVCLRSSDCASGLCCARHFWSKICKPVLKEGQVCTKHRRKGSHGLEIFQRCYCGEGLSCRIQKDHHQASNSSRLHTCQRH
Assay [10] relates to Inhibin beta A chain (activin A). In words: small molecules binding activin A – biochemical, small-molecule microarray, 635 nm fluorescence scan, primary screen (AID 1107).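 Note: mouse activin A protein probed at 4.33 µg/mL on printed slides; score merges bound-protein fluorescence near 667 nm with spot signal-to-noise.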 As to conditions: INHBA, higher = more signal.
The test system of assay [11] is Human papillomavirus type 1a protein E7 (residues 44-93). In words: small molecules binding HPV E7 44-93 – biochemical, small-molecule microarray, residues 44-93, 635 nm fluorescence, primary screen (AID 1108).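 Note: E7 fragment applied at 1 µg/mL in TBST for 1 h at 4 C; score combines spot fluorescence with its signal to noise ratio.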 As to conditions: fluorescence 635 nm, higher = more signal.
The nature of assay [12]: hepatitis C replication reporter changes, two-sided – Huh7 cells, luciferase reporter, HCV replication inhibitor project, primary screen (AID 1109).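 Note: huh7 hepatoma cells harbouring a luciferase neomycin HCV replicon reporter; luciferase luminescence as measure of HCV replicon replication; test concentration not given here.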 The note with it: Huh7 HCV replicon luciferase reporter, 48 h; higher = more signal.
The target of assay [13] is Left-right determination factor 2 (Homo sapiens) (UniProt O00292). In words: small molecules binding LEFTY2 protein – biochemical, small-molecule microarray, 635 nm fluorescence scan, primary screen (AID 1110). As to conditions: higher = more signal.
Left-right determination factor 2 (Homo sapiens), sequence (O00292 whole entry, looked up): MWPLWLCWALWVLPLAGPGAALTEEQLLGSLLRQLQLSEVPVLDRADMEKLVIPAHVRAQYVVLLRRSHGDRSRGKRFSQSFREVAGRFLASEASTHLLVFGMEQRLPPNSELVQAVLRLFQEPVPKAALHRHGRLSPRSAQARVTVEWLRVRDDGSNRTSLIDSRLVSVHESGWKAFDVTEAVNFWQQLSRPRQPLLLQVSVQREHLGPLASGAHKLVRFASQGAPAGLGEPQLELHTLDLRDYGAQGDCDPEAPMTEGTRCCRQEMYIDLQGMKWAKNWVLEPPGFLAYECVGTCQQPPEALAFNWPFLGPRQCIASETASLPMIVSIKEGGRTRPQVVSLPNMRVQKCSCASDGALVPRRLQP
The target in assay [14] is Calmodulin-1 (Homo sapiens) (UniProt P0DP23). In words: small molecules binding calmodulin-1 with EGTA – biochemical, small-molecule microarray, Cy5-labelled CALM1, profiling panel (AID 1111).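 Note: labelled calmodulin applied in Tris saline Tween buffer holding calcium plus EGTA and DTT.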 As to conditions: Cy5-CALM1 binding fluorescence, higher = more signal.
Assay [15] has the same target. Nature of the assay: small molecules binding Ca-loaded calmodulin-1 – biochemical, small-molecule microarray, Cy5-labelled CALM1, plus calcium, artefact control for SMM control-protein annotation, profiling panel (AID 1112).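 Note: score merges spot fluorescence with signal to noise from triplicate slides.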 The note with it: Cy5-CALM1 binding fluorescence, higher = more signal.
Assay [16] can be described thus: probe aWnt5a binding to arrayed compounds – biochemical, biotinylated probe, 635/667 nm fluorescence, primary screen (AID 1113).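 Note: score merges 667 nm fluorescence intensity with signal-to-noise per printed feature.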 As to conditions: small-molecule microarray, higher = more signal.
Assay [17] is described as follows: probe aShh binding to arrayed compounds – biochemical, biotinylated probe, 635/667 nm fluorescence, primary screen (AID 1114).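 Note: probe is biotin-labelled aShh protein from a stem cell growth factor screen; measures binding of labelled protein to compounds printed on the slide; score merges feature fluorescence at 667 nm with signal-to-noise.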 The note with it: small-molecule microarray, higher = more signal.
The nature of assay [18]: probe aNog binding to arrayed compounds – biochemical, biotinylated probe, 635/667 nm fluorescence, primary screen (AID 1115).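 Note: probe is biotinylated aNog protein used at 0.15 µg/mL for 1 h at 4 C; z-score combines 667 nm fluorescence of each spot with its signal to noise.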 As to conditions: small-molecule microarray, higher = more signal.
In assay [19] the target is Torsin-1A-interacting protein 1 (Homo sapiens) (UniProt Q5JTV8). Nature of the assay: compound microarray binding of lysate hLAP1 – cell lysate, small-molecule microarray, COS7 lysate, 635/667 nm fluorescence, primary screen (AID 1116). As to conditions: 635 nm fluorescence, higher = more signal.
Torsin-1A-interacting protein 1 (Homo sapiens), sequence (Q5JTV8 whole entry, looked up): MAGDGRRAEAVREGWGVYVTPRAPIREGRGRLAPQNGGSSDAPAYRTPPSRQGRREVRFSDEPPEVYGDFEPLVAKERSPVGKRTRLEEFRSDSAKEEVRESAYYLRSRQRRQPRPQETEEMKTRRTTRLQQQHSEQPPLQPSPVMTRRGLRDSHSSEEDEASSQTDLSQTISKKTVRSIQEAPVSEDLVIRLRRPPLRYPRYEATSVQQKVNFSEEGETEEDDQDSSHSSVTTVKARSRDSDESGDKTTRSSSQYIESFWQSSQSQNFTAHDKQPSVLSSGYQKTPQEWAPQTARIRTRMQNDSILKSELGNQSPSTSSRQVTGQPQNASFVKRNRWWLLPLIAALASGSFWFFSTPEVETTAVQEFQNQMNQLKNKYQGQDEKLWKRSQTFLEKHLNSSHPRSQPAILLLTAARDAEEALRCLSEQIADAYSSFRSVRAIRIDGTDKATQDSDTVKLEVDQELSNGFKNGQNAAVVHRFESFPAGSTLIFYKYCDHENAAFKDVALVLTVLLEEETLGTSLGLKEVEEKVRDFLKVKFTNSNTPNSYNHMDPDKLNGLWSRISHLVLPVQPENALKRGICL
For assay [20], the target named is Alpha-bungarotoxin (Bungarus multicinctus) (UniProt P60615). Nature of the assay: compounds binding labelled alpha-BTX control protein – biochemical, small-molecule microarray, Alexa647 label, 635/667 nm fluorescence, artefact control for SMM control protein annotation, profiling panel (AID 1117). As to conditions: alpha-BTX-A647 binding fluorescence, higher = more signal.
Alpha-bungarotoxin (Bungarus multicinctus), sequence (P60615 whole entry, looked up): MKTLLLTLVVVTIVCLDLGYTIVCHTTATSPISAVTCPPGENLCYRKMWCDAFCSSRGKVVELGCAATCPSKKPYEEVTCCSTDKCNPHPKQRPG

Structures are written as SMILES. The source made the active and inactive calls.

Fibroblast growth factor 10 (Homo sapiens), sequence (O15520 whole entry, looked up): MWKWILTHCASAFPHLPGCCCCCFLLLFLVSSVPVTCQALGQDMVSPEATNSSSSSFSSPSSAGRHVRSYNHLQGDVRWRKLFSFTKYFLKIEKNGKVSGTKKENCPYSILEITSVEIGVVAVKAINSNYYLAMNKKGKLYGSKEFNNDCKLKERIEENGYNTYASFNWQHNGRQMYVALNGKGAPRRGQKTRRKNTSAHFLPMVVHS
Follistatin-related protein 3 (Homo sapiens), sequence (O95633 whole entry, looked up): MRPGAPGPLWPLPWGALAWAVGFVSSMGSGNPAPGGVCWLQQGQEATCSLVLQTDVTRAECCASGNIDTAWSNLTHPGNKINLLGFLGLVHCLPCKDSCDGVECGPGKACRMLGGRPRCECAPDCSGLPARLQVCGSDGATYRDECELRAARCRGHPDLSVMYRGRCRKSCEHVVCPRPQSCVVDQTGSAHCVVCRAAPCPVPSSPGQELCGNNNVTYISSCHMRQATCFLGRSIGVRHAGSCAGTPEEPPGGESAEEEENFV

With `C#CCCCON=C1C[C@@H](O)[C@@H](O)[C@@H]2[C@@H]3C(=O)N([C@@H](C)c4ccccc4)C(=O)[C@@H]3CC[C@H]12`, the composite z-score is 0.933 in assay [1]; -0.253 in assay [2]; -0.483 in assay [3]; 0.478 in assay [5]; 0.283 in assay [6]; 0.474 in [7]. For the same compound, the composite z-score in assay [8] is 0.921; in assay [9], 0.618; in [10], 0.551; in assay [11], 0.207; in assay [13] it was 0.45; in assay [14] it was 0.0505. Further, the composite z-score in assay [15] was -0.602; in assay [16], 0.0354; in assay [17] it was 0.0796; in [18], -0.285; in [19], 0.418; in assay [20] it was 0.375. Further, the z-score in [4] was -1.28 (inactive); in assay [12], -0.638.

For `C=CC[C@@H]1C=C[C@H](ON=C(C)CCN2CCc3nc(CC)c(CC)cc3C2)[C@@H](CO)O1`, the composite z-score in [1] was 1.17; in [2], 0.0057; in assay [3], 0.386; in assay [5], -0.0543; in assay [6], 0.491; in [7], 0.609. Also, the composite z-score in assay [8] was 1.14; in assay [9] it was 0.907; in [10] it was 1.8; in assay [11], 0.714; in assay [13], 0.83; in assay [14], -0.42. Further, the composite z-score is -1.34 in assay [15]; 0.0634 in assay [16]; 0.0952 in [17]; 0.222 in [18]; 0.779 in assay [19]; 0.243 in assay [20]. The z-score in [4] is 0.00248 (inactive); in assay [12], -1.57.

On to `CC(=O)C[C@H](O)[C@@H](NC(=O)OC(C)(C)C)C(C)C`, for which the composite z-score in assay [1] is -0.276; in assay [2] it was -0.186; in assay [3], -0.306; in [5], -0.456; in assay [6] it was -1.45; in assay [7] it was -0.397. Moreover, the composite z-score in assay [8] was -0.441; in assay [9], -0.31; in assay [10], 0.123; in [11], -2.43; in assay [13], -0.319; in assay [14] it was -0.292. In addition, the composite z-score in assay [15] was -0.327; in assay [16], -0.203; in assay [17] it was 0.0121; in assay [18], -0.0926; in assay [19] it was -0.547; in [20], 0.0557. Further, the z-score in assay [4] was -0.797 (inactive); in assay [12] it was 0.479.

With `CC(=O)OC[C@H]1O[C@H](CC=NOC[C@@H](C)[C@H](OCc2ccccc2)C(C)C)C=C[C@@H]1OC(C)=O`, the composite z-score was -0.15 in assay [1]; -0.262 in [2]; -0.478 in assay [3]; -0.17 in assay [5]; 0.1 in assay [6]; 0.0284 in assay [7]. For the same compound, the composite z-score in assay [8] is 0.523; in assay [9] it was 0.169; in assay [10], -0.0543; in [11], 0.16; in [13] it was 0.455; in assay [14] it was -0.47. Also, the composite z-score was -0.499 in assay [15]; 0.0437 in [16]; -0.186 in assay [17]; -0.526 in assay [18]; -0.698 in assay [19]; -0.164 in [20]. For the same compound, the z-score in assay [4] is 0.955 (inactive); in assay [12], -0.854.

With `C[C@@H](c1ccccc1)N1C(=O)[C@H]2[C@H]3[C@H](O)C=CC(=O)[C@@H]3CC[C@H]2C1=O`, the composite z-score in assay [1] is -0.0301; in assay [2], -0.293; in [3], -0.674; in assay [5] it was 0.373; in assay [6] it was 0.606; in assay [7], 0.54. In addition, the composite z-score in [8] is 0.699; in [9] it was 0.557; in [10] it was 0.25; in [11], -0.116; in assay [13], 0.657; in [14], 0.0321. In addition, the composite z-score is -0.442 in assay [15]; -0.192 in assay [16]; -0.34 in [17]; -0.374 in assay [18]; 0.203 in [19]; 0.0013 in assay [20]. Further, the z-score in [4] was 0.432 (inactive); in assay [12] it was -1.73.

Consider `O=C(NN=C1C[C@@H](O)[C@@H](O)[C@@H]2[C@@H]3C(=O)N(c4cccc(Oc5ccccc5)c4)C(=O)[C@@H]3CC[C@H]12)OCc1ccccc1`, for which the composite z-score is 0.373 in [1]; 0.0708 in [2]; 0.408 in assay [3]; -0.113 in assay [5]; -0.281 in [6]; 0.116 in [7]. For the same compound, the composite z-score is -0.146 in [8]; -0.0924 in assay [9]; 0.242 in [10]; -0.142 in [11]; 0.0075 in [13]; 0.0088 in assay [14]. Besides, the composite z-score in [15] was -0.312; in assay [16], -0.0664; in [17], 0.3; in assay [18], 0.116; in assay [19], -0.0681; in assay [20], 1.05. The values for the z-score in assay [4] and in assay [12] were 0.0933 (inactive) and -0.597, respectively.
